Assay results: ChEMBL document CHEMBL4513216, “Probing the Open Global Health Chemical Diversity Library for Multistage-Active Starting Points for Next-Generation Antimalarials” (ACS Infect Dis, 2020)
The whole screen tested about 68,000 compounds, of which about 2,700 (4%) showed an effect of 50% or more. Shown is part of a subset that was picked to be rich in strong results.

Each compound was assayed on Plasmodium berghei (assay: Screen against P. berghei liver stage (PbLuc), transformed with Luciferase, at 2uM). Conditions: tested at 2 uM.
Assay type: functional, HepG2

Compound	INHIBITION [%]
CN(C)C(=O)C1CCC2(CCN(Cc3ccc4ccccc4n3)CC2)O1 (stereo not drawn)	23.26
CC1CCN(CCNCc2cc(-c3ccccc3)cn3nnnc23)CC1	26.56
O=C(CCN1CCC(C(=O)c2cc(F)ccc2F)CC1)NC1CC1	34.93
O=C(CCc1cccc(F)c1F)N1CCCC(n2cncn2)C1 (stereo not drawn)	-19.35
COCc1nnc(-c2cccc(C(=O)OC(C)C)c2)o1	33.9
CCCc1n[nH]c(C2CN(C(=O)c3ccc[nH]3)CCO2)n1 (stereo not drawn)	-70.51
CCOc1ccc(C(=O)N2CCCC2c2cnn(C)c2)cn1 (stereo not drawn)	-1.02
CCc1cc(NCCNc2ccncc2C)n2nc(C)c(C)c2n1	-7.77
CCc1ncc(C(=O)NCCNC(=O)Cc2ccc(F)cc2)s1	61.99
c1csc(-c2nc(CN3CCOC(Cn4cccn4)C3)cs2)c1 (stereo not drawn)	45.83
COc1ccnc(N2CCN(C(=O)CN3CCOCC3)CC2)n1	-19.35
O=C(c1ccon1)N1CCN(c2ccncc2Cl)CC1	39.5
CN(C)C(=O)c1cn[nH]c1C1CCCN1Cc1nccn1C (stereo not drawn)	11.2
COc1ccc(-c2nnc(SC(C)C(=O)NCC(C)C)[nH]2)c(OC)c1 (stereo not drawn)	59.18
O=S(=O)(C1CC1)N1CCC2(CN(c3ncccn3)C2)C1	-12.25
CC[C@@H]1N(CC2CCOCC2)CCC[C@]12CCC(=O)N2	20.88
CCn1cc(CN2CCCN(C(=O)c3cccn3C)CC2)cn1	19.18
CCC1CN(c2nnc(C)c(C)c2C#N)CCO1 (stereo not drawn)	11.18
CSCCC(=O)N1CCN(CC(C)O)CC1 (stereo not drawn)	52.3
Cc1ncnc2c1CCN(Cc1ccc3c(c1)OCO3)CC2	-39.9
CCC(C)n1cnc(S(=O)(=O)N(Cc2cccnc2)C(C)C)c1 (stereo not drawn)	59.03
CCC(C)c1noc(C2CCN(C(=O)c3cccs3)CC2)n1 (stereo not drawn)	-50.86
CCC(=O)N1CCN(C(=O)CCn2cc(Cl)cn2)[C@H]2CS(=O)(=O)C[C@H]21	32.71

Compound	INHIBITION [%]
CCn1nc(C)c2c1cnn2CCNS(=O)(=O)Cc1ccccc1	16.97
COCCN1CCc2ncnc(NC(C)C)c2CC1	3.6
O=C(NC1CC1)N1CCN(c2cnccn2)CC1	11.24
CN1CCC(N(C)CCC(=O)N2CCC(OCc3ccccc3)CC2)C1 (stereo not drawn)	-83.25
CN(Cc1cccc(F)c1)C(=O)CN1CCCCC1Cn1cncn1 (stereo not drawn)	3.3
CC(C)C(C(=O)N1CCC(Nc2cccnn2)CC1)n1cncn1 (stereo not drawn)	-12.48
Cc1ncc(C(=O)N2CCCC(n3nc(C)nc3C)C2)c(C(C)C)n1 (stereo not drawn)	24.02
c1ccc(O[C@H]2CO[C@@]3(CCN(Cc4ccc5c(c4)OCO5)C3)C2)nc1	40.83
O=C(Nc1ccc(Cl)cn1)c1nn(C2CCS(=O)(=O)C2)c2c1CCCC2 (stereo not drawn)	66.3
c1ccc(OCc2nnn3c2CN(c2ncccn2)CCC3)nc1	-7.52
CC(Cn1cccn1)NC(=O)NCCN1CCCCCC1=O (stereo not drawn)	50.03
CC1(c2ccc(Br)cc2)CC(=O)N(CCC(N)=O)C1=O (stereo not drawn)	-10
NC(=O)CCn1ccc(NC(=O)c2ccc(OCC3CC3)cc2)n1	-52.01
CC(C)c1cc(C2CCCN2C(=O)c2cn3ccsc3n2)no1 (stereo not drawn)	-46.68
CCOc1ncccc1C(=O)N1CCCC(n2nc(C)nc2C)C1 (stereo not drawn)	20.44
Cc1cnccc1N1CCCN(C(=O)CCc2n[nH]c(C)c2C)CC1	-40.52
Cn1ncc(C(=O)OCC2CC(=O)N(c3ccccc3)C2)c1C(F)F (stereo not drawn)	26.62
CCCc1cc(NCCN2CCNC2=O)n2nccc2n1	68.39
Cc1cc(C2CCCN(C(=O)CCc3cscn3)C2)n[nH]1 (stereo not drawn)	-0.13
COCCn1c2c(ccc1=O)CC(NC(=O)c1cscn1)CC2 (stereo not drawn)	-25.4
[O-][S+](CCN1CCc2[nH]nc(C(F)(F)F)c2C1)c1ccccc1 (stereo not drawn)	-62.71
Cn1cc(-c2ncc3c(c2C(=O)O)CCN(Cc2ccco2)C3)cn1	2.26
O=C(NCC1CC1)C1CN(C(=O)c2ccncc2)CC12CCOCC2 (stereo not drawn)	-12.21

Compound	INHIBITION [%]
Cc1cnc(CN(C)C2CCN(CC(=O)Nc3c(C)n[nH]c3C)C2)o1 (stereo not drawn)	36.65
Cc1nc(CN2CCCC(c3nccs3)C2)cs1 (stereo not drawn)	-33.32
CCn1cnnc1C1CCN(C(=O)c2cc(F)ccc2OC)CC1	27.5
COCC1CC2(CCN(Cc3nccn3C)CC2)CN1c1ncccn1 (stereo not drawn)	12.88
O=C(NC1CCC(O)CC1)c1ccc2nc(-c3ccccc3)cn2c1 (stereo not drawn)	2.17
COc1ccc(CNc2nnc(CC(C)(C)C)o2)cc1C#N	55.36
O=C(c1cscn1)N1C[C@H]2CCCC(OCc3cccnc3)[C@H]2C1 (stereo partly drawn)	-16.41
CCCNC(=O)c1nn(CC)cc1Cl	-40.28
Cc1nnc(C(C)NCC2(c3ccc(F)cc3)CCCCC2)o1 (stereo not drawn)	-55.34
COCCN1C[C@@H]2CN(S(=O)(=O)c3cccs3)C[C@@H]2C1=O	-8.59
Cc1cc(S(=O)(=O)N2CCC(N3CCC(O)C3)CC2)c(Cl)cc1Cl (stereo not drawn)	55.73
COc1ccc(CCNC(=O)C2CCOC2)c(Cl)c1 (stereo not drawn)	-7.69
COC(=O)C(C)(C)NC(=O)C1CC(=O)N(C2CC2)C1 (stereo not drawn)	5.15
CN(C)c1ncccc1N(C)C(=O)Cn1cc(-c2ccccc2)nn1	-34.37
Cc1noc(C2CCN(Cn3cc(Cl)cn3)CC2)n1	-16.03
OCC(CO)Nc1ccc2c(Cl)ccc(Cl)c2n1	34.55
O=C(Cn1ccnc1)N(CCO)CCSc1ccc(Cl)cc1	56.21
COCC(=O)N1CCC2(C1)c1ccccc1S(=O)(=O)N2CC1CC1 (stereo not drawn)	-11.81
Cc1nc(CN2C(=O)CC[C@@H]3[C@H]2CCN3C(=O)c2ccccn2)cs1	3.46
COc1cccc(-n2c(C)cc(C(=O)NC(C)(C)C(N)=O)c2C)c1	50.05
CC(Cn1cccn1)NCc1nc(-c2cccs2)no1 (stereo not drawn)	51.21
Cc1cc(C[S+]([O-])CC(=O)Nc2c(C)cccc2C)no1 (stereo not drawn)	51.21
